Experiments:
Assay in all cases: DAPPL (digital affinity profiling via proximity ligation, sequencing); 10 mM Tris-HCl pH 7.5, 50 mM NaCl, 1 mM DTT, 4% glycerol, room temperature, 30 min; GST-TFs on glutathione beads, 16-mer random dsDNA library, 0.1% formaldehyde crosslink after washing; high values mean tight binding
FLI1 = molecular target: T1, FLI1 (Homo sapiens, UniProt Q01543 1-452); details: protein: recombinant; tags: N-terminal GST; dsDNA, one strand shown
T1 sequence: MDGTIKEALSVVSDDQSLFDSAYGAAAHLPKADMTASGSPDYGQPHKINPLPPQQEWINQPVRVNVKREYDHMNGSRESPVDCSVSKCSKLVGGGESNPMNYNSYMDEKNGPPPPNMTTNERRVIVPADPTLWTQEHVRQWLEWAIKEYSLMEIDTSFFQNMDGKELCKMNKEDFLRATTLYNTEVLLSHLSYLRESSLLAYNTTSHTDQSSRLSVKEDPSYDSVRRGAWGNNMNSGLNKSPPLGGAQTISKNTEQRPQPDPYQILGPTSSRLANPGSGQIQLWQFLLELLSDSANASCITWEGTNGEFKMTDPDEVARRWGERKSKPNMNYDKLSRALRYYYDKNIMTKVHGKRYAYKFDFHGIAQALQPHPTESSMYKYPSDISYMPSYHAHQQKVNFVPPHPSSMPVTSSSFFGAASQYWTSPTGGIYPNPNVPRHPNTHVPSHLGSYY
In short: (§1)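 Beads coated with glutathione captured GST-fused human transcription factors that had been expressed in yeast, and the factors were then given DNA barcodes and pooled with a tag-only sample. The pools were incubated with 200 nmole of a random double-stranded 16-mer DNA library in Tris/NaCl/DTT/glycerol buffer for 30 min at room temperature, washed, crosslinked with 0.1% formaldehyde and proximity-ligated with BsaI/T4 ligase at 37 °C for 1 h. PCR amplification and Illumina NextSeq500 sequencing came last. Binding signal is each hexamer's read frequency for a factor divided by its frequency for the tag-only sample.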

ELK1 = molecular target: T2, ELK1 (Homo sapiens, UniProt P19419 1-428); details: protein: recombinant; tags: N-terminal GST; dsDNA, one strand shown
T2 sequence: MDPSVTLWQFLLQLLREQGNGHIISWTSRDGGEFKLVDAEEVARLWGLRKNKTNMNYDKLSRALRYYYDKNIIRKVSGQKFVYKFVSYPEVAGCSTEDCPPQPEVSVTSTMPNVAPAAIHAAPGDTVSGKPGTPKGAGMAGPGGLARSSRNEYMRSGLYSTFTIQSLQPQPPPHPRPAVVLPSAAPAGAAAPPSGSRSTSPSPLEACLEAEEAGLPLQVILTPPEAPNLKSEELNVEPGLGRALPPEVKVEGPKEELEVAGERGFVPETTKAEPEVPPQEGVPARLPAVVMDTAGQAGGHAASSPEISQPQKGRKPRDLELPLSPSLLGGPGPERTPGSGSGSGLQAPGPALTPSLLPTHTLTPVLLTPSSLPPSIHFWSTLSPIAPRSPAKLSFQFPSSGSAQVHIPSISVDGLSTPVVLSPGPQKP
In short: as §1

GABPA = molecular target: T3, GABPA (Homo sapiens, UniProt Q06546 1-454); details: protein: recombinant; tags: N-terminal GST; dsDNA, one strand shown
T3 sequence: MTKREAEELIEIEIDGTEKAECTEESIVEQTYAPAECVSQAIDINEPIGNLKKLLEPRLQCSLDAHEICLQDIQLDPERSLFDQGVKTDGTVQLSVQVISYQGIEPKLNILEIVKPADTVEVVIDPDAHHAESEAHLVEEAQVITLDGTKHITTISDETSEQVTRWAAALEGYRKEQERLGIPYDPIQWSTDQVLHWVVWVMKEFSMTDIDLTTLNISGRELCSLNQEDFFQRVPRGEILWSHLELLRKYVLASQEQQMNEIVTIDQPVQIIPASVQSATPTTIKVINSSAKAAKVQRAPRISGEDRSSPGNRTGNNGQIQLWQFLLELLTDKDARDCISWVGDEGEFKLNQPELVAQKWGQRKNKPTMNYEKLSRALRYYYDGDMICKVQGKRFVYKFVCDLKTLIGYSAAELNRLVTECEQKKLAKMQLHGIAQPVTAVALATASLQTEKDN
In short: as §1

ERG = molecular target: T4, ERG (Homo sapiens, UniProt P11308 1-479); details: protein: recombinant; tags: N-terminal GST; dsDNA, one strand shown
T4 sequence: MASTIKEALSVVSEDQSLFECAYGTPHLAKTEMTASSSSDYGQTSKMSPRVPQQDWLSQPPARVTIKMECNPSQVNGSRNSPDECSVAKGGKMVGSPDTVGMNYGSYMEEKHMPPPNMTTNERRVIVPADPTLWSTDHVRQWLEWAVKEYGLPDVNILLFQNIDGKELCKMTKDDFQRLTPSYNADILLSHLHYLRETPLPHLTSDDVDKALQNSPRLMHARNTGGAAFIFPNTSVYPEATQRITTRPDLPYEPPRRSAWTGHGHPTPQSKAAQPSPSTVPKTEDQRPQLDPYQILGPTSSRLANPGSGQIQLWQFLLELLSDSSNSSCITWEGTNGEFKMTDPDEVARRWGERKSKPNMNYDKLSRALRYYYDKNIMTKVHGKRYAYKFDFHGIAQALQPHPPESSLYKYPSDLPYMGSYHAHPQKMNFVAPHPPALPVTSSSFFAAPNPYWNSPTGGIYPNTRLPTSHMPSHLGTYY
In short: as §1

ELF1 = ELF1 (Homo sapiens, UniProt P32519 1-619); details: protein: recombinant; tags: N-terminal GST; dsDNA, one strand shown
Sequence of ELF1 (P32519 whole entry): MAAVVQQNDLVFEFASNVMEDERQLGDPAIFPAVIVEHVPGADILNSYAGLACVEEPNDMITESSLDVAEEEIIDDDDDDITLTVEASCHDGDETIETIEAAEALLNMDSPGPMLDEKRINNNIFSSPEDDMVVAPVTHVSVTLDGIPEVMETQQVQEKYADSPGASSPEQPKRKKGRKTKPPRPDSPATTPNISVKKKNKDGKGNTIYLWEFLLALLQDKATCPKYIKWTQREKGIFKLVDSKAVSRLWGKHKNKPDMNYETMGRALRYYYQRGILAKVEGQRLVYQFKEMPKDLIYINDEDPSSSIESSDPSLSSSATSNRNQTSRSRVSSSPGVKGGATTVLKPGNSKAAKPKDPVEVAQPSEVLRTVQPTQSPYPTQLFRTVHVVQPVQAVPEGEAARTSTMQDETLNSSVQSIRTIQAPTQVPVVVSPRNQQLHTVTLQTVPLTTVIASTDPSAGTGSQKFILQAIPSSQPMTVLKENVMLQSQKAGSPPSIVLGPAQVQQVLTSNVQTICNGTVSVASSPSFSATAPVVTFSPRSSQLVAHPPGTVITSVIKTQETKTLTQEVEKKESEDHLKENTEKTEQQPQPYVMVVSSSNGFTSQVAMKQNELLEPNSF
In short: as §1

EHF = molecular target: T5, EHF (Homo sapiens, UniProt Q9NZC4 1-300); details: protein: recombinant; tags: N-terminal GST; dsDNA, one strand shown
T5 sequence: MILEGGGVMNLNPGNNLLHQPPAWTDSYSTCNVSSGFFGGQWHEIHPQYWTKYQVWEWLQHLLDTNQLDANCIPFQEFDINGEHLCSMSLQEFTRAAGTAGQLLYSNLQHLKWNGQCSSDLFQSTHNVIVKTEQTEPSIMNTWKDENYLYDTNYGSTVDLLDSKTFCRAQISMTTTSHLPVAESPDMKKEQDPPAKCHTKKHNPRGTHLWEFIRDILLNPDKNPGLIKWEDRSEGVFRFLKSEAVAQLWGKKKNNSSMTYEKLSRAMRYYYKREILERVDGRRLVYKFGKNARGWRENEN
In short: as §1

SPI1 = SPI1 (Homo sapiens, UniProt P17947 1-270); details: protein: recombinant; tags: N-terminal GST; dsDNA, one strand shown
In short: as §1

SPIB = SPIB (Homo sapiens, UniProt Q01892 1-262); details: protein: recombinant; tags: N-terminal GST; dsDNA, one strand shown
Sequence of SPIB (Q01892 whole entry): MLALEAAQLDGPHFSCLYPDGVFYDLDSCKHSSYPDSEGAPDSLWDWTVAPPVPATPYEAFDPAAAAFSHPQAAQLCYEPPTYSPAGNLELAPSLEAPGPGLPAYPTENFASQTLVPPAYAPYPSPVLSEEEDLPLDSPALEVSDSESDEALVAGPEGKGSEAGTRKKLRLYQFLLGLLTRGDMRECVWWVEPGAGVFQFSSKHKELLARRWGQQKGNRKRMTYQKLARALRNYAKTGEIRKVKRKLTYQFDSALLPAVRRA
In short: as §1

ELK3 = molecular target: T6, ELK3 (Homo sapiens, UniProt P41970 1-407); details: protein: recombinant; tags: N-terminal GST; dsDNA, one strand shown
T6 sequence: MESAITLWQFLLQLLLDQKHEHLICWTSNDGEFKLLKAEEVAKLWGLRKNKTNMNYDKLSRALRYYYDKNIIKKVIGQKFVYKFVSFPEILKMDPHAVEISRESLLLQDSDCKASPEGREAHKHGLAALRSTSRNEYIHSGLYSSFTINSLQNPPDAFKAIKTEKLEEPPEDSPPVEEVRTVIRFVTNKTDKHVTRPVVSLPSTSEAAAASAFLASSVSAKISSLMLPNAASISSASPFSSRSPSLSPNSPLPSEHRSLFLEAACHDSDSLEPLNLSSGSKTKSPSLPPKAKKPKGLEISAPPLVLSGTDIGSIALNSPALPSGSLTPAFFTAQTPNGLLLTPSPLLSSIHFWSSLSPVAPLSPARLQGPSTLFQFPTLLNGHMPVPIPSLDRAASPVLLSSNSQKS
In short: as §1

FEV = molecular target: T7, FEV (Homo sapiens, UniProt Q99581 1-238); details: protein: recombinant; tags: N-terminal GST; dsDNA, one strand shown
T7 sequence: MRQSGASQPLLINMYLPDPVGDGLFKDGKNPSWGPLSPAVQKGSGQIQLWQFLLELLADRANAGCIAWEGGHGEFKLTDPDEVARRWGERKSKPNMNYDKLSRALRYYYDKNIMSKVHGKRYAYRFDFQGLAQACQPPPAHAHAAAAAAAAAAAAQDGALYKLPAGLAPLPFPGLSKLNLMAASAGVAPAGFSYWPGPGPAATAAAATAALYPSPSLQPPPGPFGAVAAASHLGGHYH
In short: as §1

ETV5 = ETV5 (Homo sapiens, UniProt P41161 1-510); details: protein: recombinant; tags: N-terminal GST; dsDNA, one strand shown
Sequence of ETV5 (P41161 whole entry): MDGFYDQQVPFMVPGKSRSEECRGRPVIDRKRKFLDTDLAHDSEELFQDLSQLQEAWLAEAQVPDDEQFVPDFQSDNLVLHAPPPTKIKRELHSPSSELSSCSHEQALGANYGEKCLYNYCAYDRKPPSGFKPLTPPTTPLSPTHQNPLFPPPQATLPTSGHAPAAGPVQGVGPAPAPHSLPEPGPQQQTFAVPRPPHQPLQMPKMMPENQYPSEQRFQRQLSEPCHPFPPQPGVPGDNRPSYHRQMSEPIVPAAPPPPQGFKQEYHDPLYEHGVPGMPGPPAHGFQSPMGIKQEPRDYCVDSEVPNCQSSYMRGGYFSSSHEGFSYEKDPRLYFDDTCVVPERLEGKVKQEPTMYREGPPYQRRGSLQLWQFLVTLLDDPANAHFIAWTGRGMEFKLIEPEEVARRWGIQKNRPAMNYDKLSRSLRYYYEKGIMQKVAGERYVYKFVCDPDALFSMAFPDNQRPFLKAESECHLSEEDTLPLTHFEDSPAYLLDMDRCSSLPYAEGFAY
In short: as §1

HSF1 = HSF1 (Homo sapiens, UniProt Q00613 1-529); details: protein: recombinant; tags: N-terminal GST; chain copies: 3; dsDNA, one strand shown
Sequence of HSF1 (Q00613 whole entry): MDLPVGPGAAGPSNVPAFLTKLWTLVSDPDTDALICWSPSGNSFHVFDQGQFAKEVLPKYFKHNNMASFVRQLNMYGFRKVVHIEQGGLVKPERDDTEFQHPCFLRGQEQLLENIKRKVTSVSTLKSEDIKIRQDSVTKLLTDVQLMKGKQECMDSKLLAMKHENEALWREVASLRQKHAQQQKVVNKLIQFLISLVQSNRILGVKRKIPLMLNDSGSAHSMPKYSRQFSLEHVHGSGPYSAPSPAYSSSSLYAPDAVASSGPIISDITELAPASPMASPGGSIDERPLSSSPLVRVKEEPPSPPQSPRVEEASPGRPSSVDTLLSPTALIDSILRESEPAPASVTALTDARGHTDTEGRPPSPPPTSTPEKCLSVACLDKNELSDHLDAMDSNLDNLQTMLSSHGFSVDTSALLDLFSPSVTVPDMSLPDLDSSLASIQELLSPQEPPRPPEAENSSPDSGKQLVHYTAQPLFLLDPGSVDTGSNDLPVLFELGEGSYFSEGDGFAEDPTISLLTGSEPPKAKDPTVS
In short: as §1

SPIC = molecular target: T8, SPIC (Homo sapiens, UniProt Q8N5J4 1-248); details: protein: recombinant; tags: N-terminal GST; dsDNA, one strand shown
T8 sequence: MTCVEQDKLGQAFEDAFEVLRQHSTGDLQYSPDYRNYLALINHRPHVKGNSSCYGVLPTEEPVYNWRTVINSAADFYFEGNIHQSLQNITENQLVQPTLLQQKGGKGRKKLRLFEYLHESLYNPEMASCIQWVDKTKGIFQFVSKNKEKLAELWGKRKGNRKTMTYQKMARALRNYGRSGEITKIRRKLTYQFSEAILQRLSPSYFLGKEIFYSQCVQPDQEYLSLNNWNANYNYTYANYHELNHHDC
In short: as §1

ELF4 = ELF4 (Homo sapiens, UniProt Q99607 1-663); details: protein: recombinant; tags: N-terminal GST; dsDNA, one strand shown
Sequence of ELF4 (Q99607 whole entry): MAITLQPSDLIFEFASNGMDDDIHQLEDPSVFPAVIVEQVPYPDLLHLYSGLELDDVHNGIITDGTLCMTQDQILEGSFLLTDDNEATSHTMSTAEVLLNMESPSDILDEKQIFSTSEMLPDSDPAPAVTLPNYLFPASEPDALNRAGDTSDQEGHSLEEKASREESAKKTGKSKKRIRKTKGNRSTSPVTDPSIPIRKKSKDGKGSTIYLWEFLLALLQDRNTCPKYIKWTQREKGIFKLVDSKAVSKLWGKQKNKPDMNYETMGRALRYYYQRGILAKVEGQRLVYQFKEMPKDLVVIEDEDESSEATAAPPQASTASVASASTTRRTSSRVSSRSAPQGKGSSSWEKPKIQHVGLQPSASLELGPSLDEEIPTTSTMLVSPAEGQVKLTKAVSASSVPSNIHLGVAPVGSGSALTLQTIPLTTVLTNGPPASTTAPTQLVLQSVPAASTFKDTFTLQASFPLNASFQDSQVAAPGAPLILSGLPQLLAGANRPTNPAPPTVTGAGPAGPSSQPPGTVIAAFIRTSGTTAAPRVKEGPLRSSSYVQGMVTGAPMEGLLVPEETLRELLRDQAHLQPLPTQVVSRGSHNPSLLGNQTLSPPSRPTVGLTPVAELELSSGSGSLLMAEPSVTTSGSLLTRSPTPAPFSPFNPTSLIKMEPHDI
In short: as §1

ELK4 = molecular target: T9, ELK4 (Homo sapiens, UniProt P28324-2 1-405); details: protein: recombinant; tags: N-terminal GST; dsDNA, one strand shown
T9 sequence: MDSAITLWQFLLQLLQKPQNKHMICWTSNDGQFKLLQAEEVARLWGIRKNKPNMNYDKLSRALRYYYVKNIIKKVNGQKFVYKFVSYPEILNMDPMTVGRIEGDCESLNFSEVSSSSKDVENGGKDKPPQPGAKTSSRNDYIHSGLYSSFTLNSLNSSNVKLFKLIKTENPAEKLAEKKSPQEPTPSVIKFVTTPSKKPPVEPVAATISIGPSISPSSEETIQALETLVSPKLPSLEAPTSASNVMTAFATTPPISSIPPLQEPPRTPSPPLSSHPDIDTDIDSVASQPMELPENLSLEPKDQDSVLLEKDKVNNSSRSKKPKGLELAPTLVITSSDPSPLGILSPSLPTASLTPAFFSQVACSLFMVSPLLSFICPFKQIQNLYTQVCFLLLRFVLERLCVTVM
In short: as §1

ETV2 = molecular target: T10, ETV2 (Homo sapiens, UniProt O00321 1-342); details: protein: recombinant; tags: N-terminal GST; dsDNA, one strand shown
T10 sequence: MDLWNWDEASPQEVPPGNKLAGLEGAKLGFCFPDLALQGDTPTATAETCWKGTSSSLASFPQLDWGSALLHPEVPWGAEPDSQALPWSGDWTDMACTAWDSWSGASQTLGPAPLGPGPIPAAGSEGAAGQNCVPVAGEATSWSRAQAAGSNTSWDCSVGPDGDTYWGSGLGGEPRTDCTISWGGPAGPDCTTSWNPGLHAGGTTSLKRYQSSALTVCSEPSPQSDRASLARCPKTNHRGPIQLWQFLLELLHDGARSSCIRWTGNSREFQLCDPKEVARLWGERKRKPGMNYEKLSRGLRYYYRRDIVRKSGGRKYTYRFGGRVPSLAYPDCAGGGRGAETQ
In short: as §1

ELF3 = molecular target: T11, ELF3 (Homo sapiens, UniProt P78545 1-371); details: protein: recombinant; tags: N-terminal GST; dsDNA, one strand shown
T11 sequence: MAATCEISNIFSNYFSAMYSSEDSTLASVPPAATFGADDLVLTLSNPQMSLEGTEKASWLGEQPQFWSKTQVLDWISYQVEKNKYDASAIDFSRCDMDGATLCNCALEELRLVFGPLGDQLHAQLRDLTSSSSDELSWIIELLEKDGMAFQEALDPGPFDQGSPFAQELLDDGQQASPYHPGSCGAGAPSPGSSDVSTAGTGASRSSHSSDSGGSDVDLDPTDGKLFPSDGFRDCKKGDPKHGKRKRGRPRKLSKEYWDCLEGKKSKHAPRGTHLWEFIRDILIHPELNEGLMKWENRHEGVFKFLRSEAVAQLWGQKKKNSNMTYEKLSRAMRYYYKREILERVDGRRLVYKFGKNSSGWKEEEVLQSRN
In short: as §1

CRX = CRX (Homo sapiens, UniProt O43186 1-299); details: protein: recombinant; tags: N-terminal GST; dsDNA, one strand shown
Sequence of CRX (O43186 whole entry): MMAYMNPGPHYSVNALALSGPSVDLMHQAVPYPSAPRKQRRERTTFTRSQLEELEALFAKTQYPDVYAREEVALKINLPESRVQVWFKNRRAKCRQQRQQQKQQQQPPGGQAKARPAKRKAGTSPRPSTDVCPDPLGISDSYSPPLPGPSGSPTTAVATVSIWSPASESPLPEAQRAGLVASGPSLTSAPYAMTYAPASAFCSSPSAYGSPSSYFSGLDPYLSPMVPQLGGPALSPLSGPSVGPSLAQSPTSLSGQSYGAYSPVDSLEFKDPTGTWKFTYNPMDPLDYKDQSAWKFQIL
In short: as §1

ETV1 = ETV1 (Homo sapiens, UniProt P50549 1-477); details: protein: recombinant; tags: N-terminal GST; dsDNA, one strand shown
Sequence of ETV1 (P50549 whole entry): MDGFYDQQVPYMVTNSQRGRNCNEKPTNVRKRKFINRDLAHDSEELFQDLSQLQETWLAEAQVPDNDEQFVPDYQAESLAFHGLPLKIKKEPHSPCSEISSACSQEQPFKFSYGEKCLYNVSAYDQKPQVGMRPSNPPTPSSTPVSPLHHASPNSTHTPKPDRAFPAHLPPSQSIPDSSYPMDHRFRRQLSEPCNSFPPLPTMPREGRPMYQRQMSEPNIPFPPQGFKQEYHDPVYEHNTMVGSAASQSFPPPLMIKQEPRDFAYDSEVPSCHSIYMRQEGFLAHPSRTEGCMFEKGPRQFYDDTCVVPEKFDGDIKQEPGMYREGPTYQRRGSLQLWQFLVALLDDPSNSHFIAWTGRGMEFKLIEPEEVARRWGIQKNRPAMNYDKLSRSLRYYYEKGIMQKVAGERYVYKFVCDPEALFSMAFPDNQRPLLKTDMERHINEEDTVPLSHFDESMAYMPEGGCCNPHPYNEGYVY
In short: as §1

CGATTA
binding signal (FLI1): 1.15 fold enrichment (6-mer frequency, TF over GST control) | binding signal (ELK1): 1.07 fold enrichment (6-mer frequency, TF over GST control) | binding signal (GABPA): 1.17 fold enrichment (6-mer frequency, TF over GST control) | binding signal (ERG): 1.16 fold enrichment (6-mer frequency, TF over GST control) | binding signal (ELF1): 1.15 fold enrichment (6-mer frequency, TF over GST control) | binding signal (EHF): 1.11 fold enrichment (6-mer frequency, TF over GST control) | binding signal (SPI1): 1.09 fold enrichment (6-mer frequency, TF over GST control) | binding signal (SPIB): 1.13 fold enrichment (6-mer frequency, TF over GST control) | binding signal (ELK3): 1.19 fold enrichment (6-mer frequency, TF over GST control) | binding signal (FEV): 1.09 fold enrichment (6-mer frequency, TF over GST control) | binding signal (ETV5): 1.08 fold enrichment (6-mer frequency, TF over GST control) | binding signal (HSF1): 2.19 fold enrichment (6-mer frequency, TF over GST control) | binding signal (SPIC): 1.12 fold enrichment (6-mer frequency, TF over GST control) | binding signal (ELF4): 1.14 fold enrichment (6-mer frequency, TF over GST control) | binding signal (ELK4): 1.18 fold enrichment (6-mer frequency, TF over GST control) | binding signal (ETV2): 1.13 fold enrichment (6-mer frequency, TF over GST control) | binding signal (ELF3): 1 fold enrichment (6-mer frequency, TF over GST control) | binding signal (CRX): 3.25 fold enrichment (6-mer frequency, TF over GST control) | binding signal (ETV1): 1.13 fold enrichment (6-mer frequency, TF over GST control)

From article PMC7862700, “An all-to-all approach to the identification of sequence-specific readers for epigenetic DNA modifications on cytosine”
